In PubChem BioAssay (EPA / NIEHS):
Where a structure was tested more than once in an assay, its records may differ in their call. Active and inactive are the calls of the source. How the source made its calls: active means hit-call score of the fitted dose curve at least 0.9, where 1 is the maximum; inactive means score below 0.9.

Columns and labels:
Conditions in all cases: mRNA level, 48 h; actives raise or lower the signal
[1] = read-out: Insulin-like growth factor-binding protein 1 (IGFBP1), IGFBP1 (gene 3484); experiment: LTEA_HepaRG_IGFBP1: Life Technologies and Expression Analysis (LTEA) Assay for Insulin-like growth factor-binding protein 1 (IGFBP1) using HepaRG (AID 2283508)
Method in brief: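 HepaRG cells, plated 48 h then switched to serum-free induction medium, exposed in duplicate for 48 h to 8-point half-log series from 100 uM in 0.5% DMSO. mRNA measured by qRT-PCR, normalized to ACTB/GAPDH/POLR2A; bidirectional fit versus DMSO.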

[2] = read-out: Interleukin 6 (IL6), IL6 (gene 3569); experiment: LTEA_HepaRG_IL6: Life Technologies and Expression Analysis (LTEA) Assay for Interleukin 6 (IL6) using HepaRG (AID 2283509)
Method in brief: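 HepaRG cells exposed in duplicate for 48 h to eight half-log concentrations, top 100 uM, in 0.5% DMSO serum-free induction medium. mRNA measured by qRT-PCR, normalized to ACTB, GAPDH and POLR2A. Bidirectional fit versus DMSO.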

[3] = read-out: Interleukin 6 Receptor (IL6R), IL6R (gene 3570); experiment: LTEA_HepaRG_IL6R: Life Technologies and Expression Analysis (LTEA) Assay for Interleukin 6 Receptor (IL6R) using HepaRG (AID 2283510)
Method in brief: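 Readout is IL6R transcript level by TaqMan qRT-PCR, normalized to three housekeeping genes and fitted bidirectionally against 0.5% DMSO controls. Human HepaRG cells received chemicals for 48 h in serum-free induction medium, highest concentration 100 uM.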

[4] = read-out: Potassium channel subfamily K member 1 (KCNK1), KCNK1 (gene 3775); experiment: LTEA_HepaRG_KCNK1: Life Technologies and Expression Analysis (LTEA) Assay for Potassium channel subfamily K member 1 (KCNK1) using HepaRG (AID 2283511)
Method in brief: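 Differentiated HepaRG cells, 48 h exposure in serum-free induction medium with 0.5% DMSO; 8 concentrations, half-log from 100 uM, duplicate. KCNK1 mRNA by qRT-PCR, normalized to ACTB, GAPDH, POLR2A; bidirectional fit vs DMSO.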

[5] = read-out: Keratin 19 (KRT19), KRT19 (gene 3880); experiment: LTEA_HepaRG_KRT19: Life Technologies and Expression Analysis (LTEA) Assay for Keratin 19 (KRT19) using HepaRG (AID 2283512)
Method in brief: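 Differentiated HepaRG cells in serum-free induction medium, exposed 48 h in duplicate to 8 half-log concentrations up to 100 uM in 0.5% DMSO. KRT19 mRNA by qRT-PCR, normalized to ACTB, GAPDH, POLR2A; bidirectional fit vs DMSO.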

[6] = read-out: JUN Transcription Factor, JUN (gene 3725); experiment: LTEA_HepaRG_JUN: Life Technologies and Expression Analysis (LTEA) Assay for JUN Transcription Factor using HepaRG (AID 2283513)
Method in brief: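 Cells plated 48 h, medium switched to serum-free induction medium, then dosed 48 h (100 uM top, half-log dilutions, 0.5% DMSO). RNA isolated; JUN measured by qRT-PCR against three housekeeping genes; gain or loss fitted relative to DMSO.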

[7] = read-out: Lipase C (LIPC), LIPC (gene 3990); experiment: LTEA_HepaRG_LIPC: Life Technologies and Expression Analysis (LTEA) Assay for Lipase C (LIPC) using HepaRG (AID 2283514)
Method in brief: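 HepaRG cells, 48 h after plating, treated in duplicate for 48 h in serum-free induction medium over 8 half-log concentrations from 100 uM, 0.5% DMSO. LIPC mRNA by TaqMan qRT-PCR normalized to ACTB/GAPDH/POLR2A; bidirectional fit versus DMSO.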

[8] = read-out: Lipoprotein lipase (LPL), LPL (gene 4023); experiment: LTEA_HepaRG_LPL: Life Technologies and Expression Analysis (LTEA) Assay for Lipoprotein lipase (LPL) using HepaRG (AID 2283515)
Method in brief: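 Differentiated HepaRG cells, plated 48 h, then exposed 48 h in serum-free induction medium to 8 concentrations (top 100 uM, half-log steps) in 0.5% DMSO, duplicate. LPL mRNA measured by qRT-PCR, normalized to ACTB, GAPDH and POLR2A.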

[9] = read-out: MicroRNA 122 (MIR122), gene 406906; experiment: LTEA_HepaRG_MIR122: Life Technologies and Expression Analysis (LTEA) Assay for MicroRNA 122 (MIR122) using HepaRG (AID 2283516); further: the transcript read is the microRNA miR-122
Method in brief: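 HepaRG plated 48 h, switched to serum-free induction medium, then treated in duplicate for 48 h (100 uM top, half-log steps, 0.5% DMSO vehicle). RNA isolated, qRT-PCR performed, concentration-response fitted both directions relative to DMSO.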

[10] = read-out: matrix metalloproteinase-10 (MMP10), MMP10 (gene 4319); experiment: LTEA_HepaRG_MMP10: Life Technologies and Expression Analysis (LTEA) Assay for matrix metalloproteinase-10 (MMP10) using HepaRG (AID 2283517)
Method in brief: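 Differentiated HepaRG cells in serum-free induction medium exposed 48 h in duplicate to 8-point half-log series up to 100 uM in 0.5% DMSO. mRNA quantified by qRT-PCR, normalised to ACTB, GAPDH, POLR2A; bidirectional fit versus DMSO.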

[11] = read-out: MYC, MYC (gene 4609); experiment: LTEA_HepaRG_MYC: Life Technologies and Expression Analysis (LTEA) Assay for MYC using HepaRG (AID 2283518)
Method in brief: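 Differentiated HepaRG cells exposed 48 h in serum-free induction medium to 8 concentrations (top 100 uM, half-log steps; 0.5% DMSO), duplicate. MYC mRNA measured by Fluidigm qRT-PCR, normalized to ACTB, GAPDH, POLR2A; bidirectional fit versus DMSO.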

[12] = read-out: matrix metalloproteinase-3 (MMP3), MMP3 (gene 4314); experiment: LTEA_HepaRG_MMP3: Life Technologies and Expression Analysis (LTEA) Assay for matrix metalloproteinase-3 (MMP3) using HepaRG (AID 2283519)
Method in brief: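 HepaRG cells (~100,000/well) in serum-free induction medium were dosed in duplicate for 48 h with an 8-point half-log series from 100 uM, 0.5% DMSO. MMP3 mRNA was quantified by Fluidigm TaqMan qRT-PCR, normalized to three housekeeping genes.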

[13] = read-out: Paternally Expressed 10 (PEG10), PEG10 (gene 23089); experiment: LTEA_HepaRG_PEG10: Life Technologies and Expression Analysis (LTEA) Assay for Paternally Expressed 10 (PEG10) using HepaRG (AID 2283520)
Method in brief: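 HepaRG, 48 h post-plating → serum-free induction medium → 48 h chemical exposure (duplicate, 8-pt, max 100 uM, half-log, 0.5% DMSO) → lysis in RLT → TaqMan qRT-PCR for PEG10, ACTB/GAPDH/POLR2A normalisation.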

[14] = read-out: Protein phosphatase 2A (PPP2R4), PTPA (gene 5524); experiment: LTEA_HepaRG_PPP2R4: Life Technologies and Expression Analysis (LTEA) Assay for Protein phosphatase 2A (PPP2R4) using HepaRG (AID 2283522)
Method in brief: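 Readout is PPP2R4 transcript level by microfluidic qRT-PCR after 48 h chemical treatment of human HepaRG liver cells. Concentrations spanned 100 uM downward in half-log steps; gain or loss of signal was fitted relative to DMSO.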

[15] = read-out: Phosphatase and tensin (PTEN), PTEN (gene 5728); experiment: LTEA_HepaRG_PTEN: Life Technologies and Expression Analysis (LTEA) Assay for Phosphatase and tensin (PTEN) using HepaRG (AID 2283523)
Method in brief: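 HepaRG cells, 48 h after plating, exposed in duplicate for 48 h in serum-free induction medium to 8 half-log concentrations up to 100 uM (0.5% DMSO). PTEN mRNA by qRT-PCR, normalized to ACTB, GAPDH, POLR2A; bidirectional fit versus DMSO.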

[16] = read-out: solute carrier (SLC22A1), SLC22A1 (gene 6580); experiment: LTEA_HepaRG_SLC22A1: Life Technologies and Expression Analysis (LTEA) Assay for solute carrier (SLC22A1) using HepaRG (AID 2283524)
Method in brief: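 Differentiated human HepaRG cells in serum-free induction medium, exposed 48 h in duplicate to 8-point half-log series from 100 µM top in 0.5% DMSO. SLC22A1 mRNA by TaqMan qRT-PCR normalized to ACTB, GAPDH, POLR2A; bidirectional fit versus DMSO.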

[17] = read-out: Pyruvate Dehydrogenase Kinase 4 (PDK4), PDK4 (gene 5166); experiment: LTEA_HepaRG_PDK4: Life Technologies and Expression Analysis (LTEA) Assay for Pyruvate Dehydrogenase Kinase 4 (PDK4) using HepaRG (AID 2283525)
Method in brief: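 HepaRG cells plated 48 h, then switched to serum-free induction medium and exposed in duplicate for 48 h to 8 half-log concentrations from 100 uM in 0.5% DMSO. PDK4 mRNA measured by qRT-PCR, normalized to ACTB, GAPDH and POLR2A; bidirectional fit versus DMSO.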

[18] = read-out: NAD(P)H dehydrogenase [quinone] 1 (NQO1), NQO1 (gene 1728); experiment: LTEA_HepaRG_NQO1: Life Technologies and Expression Analysis (LTEA) Assay for NAD(P)H dehydrogenase [quinone] 1 (NQO1) using HepaRG (AID 2283526)
Method in brief: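 HepaRG, 48 h post-plating → serum-free induction medium → test chemical 48 h (duplicate, 100 uM top, half-log x8, 0.5% DMSO) → RNA isolation → qRT-PCR, ACTB/GAPDH/POLR2A normalization; bidirectional curve fit vs DMSO baseline.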

[19] = read-out: Nuclear factor erythroid 2-related factor 2 (Homo sapiens) (UniProt Q16236); experiment: LTEA_HepaRG_NFE2L2: Life Technologies and Expression Analysis (LTEA) Assay for Nuclear factor erythroid 2-related factor 2 (NFE2L2) Transcription Factor using HepaRG (AID 2283527);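 on outcome: TaqMan qRT-PCR transcript level normalised to ACTB GAPDH and POLR2A housekeeping genes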
Method in brief: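 Differentiated human HepaRG cells, serum-free induction medium, exposed 48 h in duplicate to eight half-log concentrations up to 100 uM in 0.5% DMSO. NFE2L2 mRNA by Fluidigm TaqMan qRT-PCR, normalised to ACTB, GAPDH, POLR2A; bidirectional change versus DMSO.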

[20] = read-out: Nuclear factor NF-kappa-B p105 subunit (Homo sapiens) (UniProt P19838); experiment: LTEA_HepaRG_NFKB1: Life Technologies and Expression Analysis (LTEA) Assay for Nuclear Factor Kappa B Subunit 1 (NFKB1) using HepaRG (AID 2283521);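 on outcome: TaqMan qRT-PCR transcript normalised to ACTB GAPDH and POLR2A housekeeping genes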
Method in brief: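 Differentiated human HepaRG cells were exposed for 48 h in serum-free induction medium to eight concentrations (top 100 uM, half-log steps, 0.5% DMSO), in duplicate. NFKB1 mRNA was measured by TaqMan qRT-PCR, normalized to ACTB/GAPDH/POLR2A, and fitted bidirectionally against DMSO.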

Sequence of Nuclear factor NF-kappa-B p105 subunit (Homo sapiens) (P19838 whole entry, looked up): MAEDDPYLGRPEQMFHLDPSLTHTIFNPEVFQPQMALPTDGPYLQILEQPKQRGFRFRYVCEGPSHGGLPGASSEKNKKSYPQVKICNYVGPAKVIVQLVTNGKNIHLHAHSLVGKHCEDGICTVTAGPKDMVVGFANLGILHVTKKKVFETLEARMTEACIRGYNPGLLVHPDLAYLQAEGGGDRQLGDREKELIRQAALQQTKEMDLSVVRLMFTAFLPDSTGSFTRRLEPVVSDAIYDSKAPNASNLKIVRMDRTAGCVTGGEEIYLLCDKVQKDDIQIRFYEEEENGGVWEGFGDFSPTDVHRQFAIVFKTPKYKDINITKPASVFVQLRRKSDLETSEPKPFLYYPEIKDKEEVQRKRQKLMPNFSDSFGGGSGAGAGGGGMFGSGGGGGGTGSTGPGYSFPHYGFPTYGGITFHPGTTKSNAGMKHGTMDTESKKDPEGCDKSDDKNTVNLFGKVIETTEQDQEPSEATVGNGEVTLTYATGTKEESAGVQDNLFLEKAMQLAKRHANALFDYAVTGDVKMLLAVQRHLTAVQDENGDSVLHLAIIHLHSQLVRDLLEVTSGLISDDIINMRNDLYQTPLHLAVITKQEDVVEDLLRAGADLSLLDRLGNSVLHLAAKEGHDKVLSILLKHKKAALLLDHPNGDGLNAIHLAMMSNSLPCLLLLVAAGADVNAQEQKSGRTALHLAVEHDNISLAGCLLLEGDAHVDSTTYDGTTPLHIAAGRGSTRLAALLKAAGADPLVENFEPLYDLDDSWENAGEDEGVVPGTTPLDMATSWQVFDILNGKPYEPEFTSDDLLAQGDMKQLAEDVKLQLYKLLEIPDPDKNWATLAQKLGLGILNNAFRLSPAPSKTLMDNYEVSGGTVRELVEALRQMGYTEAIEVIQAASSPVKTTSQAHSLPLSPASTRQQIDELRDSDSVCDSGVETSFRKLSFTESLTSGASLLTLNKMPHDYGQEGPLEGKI
Sequence of Nuclear factor erythroid 2-related factor 2 (Homo sapiens) (Q16236 whole entry, looked up): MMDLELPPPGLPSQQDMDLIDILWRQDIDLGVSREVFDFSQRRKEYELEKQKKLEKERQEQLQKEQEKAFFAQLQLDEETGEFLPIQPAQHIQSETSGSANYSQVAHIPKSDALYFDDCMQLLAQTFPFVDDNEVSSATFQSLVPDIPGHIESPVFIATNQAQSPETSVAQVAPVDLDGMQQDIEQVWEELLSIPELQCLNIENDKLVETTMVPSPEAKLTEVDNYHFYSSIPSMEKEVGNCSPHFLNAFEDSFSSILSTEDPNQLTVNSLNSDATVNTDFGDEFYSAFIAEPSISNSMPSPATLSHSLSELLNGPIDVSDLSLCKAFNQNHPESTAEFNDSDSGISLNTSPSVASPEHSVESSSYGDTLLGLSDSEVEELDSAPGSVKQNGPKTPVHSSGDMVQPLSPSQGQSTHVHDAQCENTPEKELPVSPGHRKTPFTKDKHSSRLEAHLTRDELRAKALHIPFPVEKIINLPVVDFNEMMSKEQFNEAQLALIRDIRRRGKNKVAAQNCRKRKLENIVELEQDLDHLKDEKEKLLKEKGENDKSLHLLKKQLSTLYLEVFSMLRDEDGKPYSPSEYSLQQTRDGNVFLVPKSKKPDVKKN

O=C(O)C(Cl)(Cl)Cl
outcome [1]: inactive
outcome [2]: inactive
outcome [3]: inactive
outcome [4]: inactive
outcome [5]: inactive
outcome [6]: inactive
outcome [7]: inactive
AC50 [8]: 9.92 µM (active)
outcome [8]: inactive
outcome [9]: inactive
outcome [10]: inactive
outcome [11]: inactive
outcome [12]: inactive
outcome [13]: inactive
outcome [14]: inactive
outcome [15]: inactive
outcome [16]: inactive
outcome [17]: inactive
outcome [18]: inactive
outcome [19]: inactive

Cn1sc(Cl)cc1=O
outcome [1]: inactive
outcome [2]: inactive
outcome [3]: inactive
outcome [4]: inactive
outcome [5]: inactive
outcome [6]: inactive
outcome [7]: inactive
outcome [8]: inactive
outcome [9]: inactive
outcome [10]: inactive
outcome [11]: inactive
outcome [12]: inactive
outcome [13]: inactive
outcome [20]: inactive
outcome [14]: inactive
outcome [15]: inactive
outcome [16]: inactive
outcome [17]: inactive
outcome [18]: inactive
outcome [19]: inactive

CN(C)N=O
outcome [1]: inactive
outcome [2]: inactive
outcome [3]: inactive
outcome [4]: inactive
outcome [5]: inactive
outcome [6]: inactive
outcome [7]: inactive
outcome [8]: inactive
outcome [9]: inactive
outcome [10]: inactive
outcome [11]: inactive
outcome [13]: inactive
outcome [20]: inactive
outcome [14]: inactive
outcome [15]: inactive
outcome [16]: inactive
outcome [17]: inactive
outcome [18]: inactive
outcome [19]: inactive

C=C(C)C(=O)[O][Sn]([CH2]CCC)([CH2]CCC)[CH2]CCC
AC50 [1]: 2.66 µM (active)
AC50 [2]: 3.28 µM (active)
outcome [3]: inactive
outcome [4]: inactive
outcome [5]: inactive
AC50 [6]: 6.54 µM (active)
AC50 [7]: 2.37 µM (active)
AC50 [8]: 6.44 µM (active)
outcome [9]: inactive
outcome [10]: inactive
AC50 [11]: 2.77 µM (active)
outcome [12]: inactive
outcome [13]: inactive
AC50 [20]: 94.9 µM (active)
outcome [14]: inactive
AC50 [15]: 15.8 µM (active)
AC50 [16]: 2.7 µM (active)
AC50 [17]: 1.18 µM (active)
AC50 [18]: 9.2 µM (active)
AC50 [19]: 61.3 µM (active)
